# Compound activity (PubChem BioAssay)
# UCHL1 inh = blocks human UCHL1 ubiquitin-rhodamine cleavage. inhibition, % at 20 µM. purified UCHL1, Ub-rhodamine cleavage fluorescence. actives 0.2% (n = 47,000)
# USP7 inh = blocks human USP7 ubiquitin-rhodamine cleavage; actives 0.3% (n = 47,000); AID 1645854; purified USP7, Ub-rhodamine cleavage fluorescence; inhibition, % at 20 µM; Q93009
# OTUD3 inh = human OTUD3 deubiquitinase inhibition. purified OTUD3, Ub-rhodamine fluorescence, 2 h. inhibition, % at 25 µM. actives 0.7% (n = 47,000). Q5T2D3
# Target sequence (Q5T2D3 whole entry, looked up): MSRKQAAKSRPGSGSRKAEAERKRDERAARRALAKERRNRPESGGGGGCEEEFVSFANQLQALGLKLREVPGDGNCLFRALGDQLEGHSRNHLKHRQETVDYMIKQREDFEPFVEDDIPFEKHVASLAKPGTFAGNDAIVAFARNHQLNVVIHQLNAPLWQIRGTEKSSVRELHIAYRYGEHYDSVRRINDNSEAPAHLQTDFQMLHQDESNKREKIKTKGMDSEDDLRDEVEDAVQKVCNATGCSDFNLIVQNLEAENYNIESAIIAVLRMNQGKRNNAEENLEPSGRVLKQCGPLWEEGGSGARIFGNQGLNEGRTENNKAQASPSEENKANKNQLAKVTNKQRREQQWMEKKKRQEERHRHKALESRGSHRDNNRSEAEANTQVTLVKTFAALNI
# Numbers without * were called inactive. Shown are actives, neighbours in structure and some others; about 1.1% of the full set was active somewhere. Cut-off read from the data, not from the text of the source: active = inhibition above about 30%; inactive = the rest.
SMILES,UCHL1 inh,USP7 inh,OTUD3 inh
CNc1ncccc1CN1Cc2nccn2CC1c1ccc(OC)cc1 (stereo not given),-10,-11,-26
O=c1ccc(-c2cc3ccccc3o2)cn1Cc1ccccc1-c1ccccc1,38*,5,46*
CCCN1C(=O)C2C(C(=O)Nc3ccc(Oc4ccccc4)cc3)C3C=CC2(O3)C1C(=O)NC1CCCCC1 (stereo not given),0,0,4
COc1ccc(CNc2ccc(N3CCOCC3)c(C(=O)O)c2)cc1,-1,0,-3
Cc1cccc(NC(=O)Nc2ccc(C)n(CC(=O)Nc3ccccc3)c2=O)c1,-2,4,-16
Cc1cccc(NC(=O)CN2C(=O)CC(c3ccccc3)=Nc3ccccc32)c1C,-1,3,9
Cn1nc(CN2CCCCC2)c2c1CN(C(=O)Nc1cccc(F)c1)C2,0,3,4
O=C(c1cnco1)N1CCCCC1c1ncc(Cc2ccc(Cl)cc2)o1 (stereo not given),2,-6,11
COc1cc(-c2ccccc2)c(O)c(O)c1-c1ccccc1,36*,61*,91*
CO[C@H]1CC[C@H](O)c2c1oc1c3c4c(c(O)c1c2=O)-c1c(cc2c(Cl)c(C)n(N)c(=O)c2c1O)C[C@@H]4OCO3,10,3,44*
CCNC(=O)C1CCN(c2cc(Nc3ccc(C)cc3)ncn2)CC1,-4,-2,-3
Cc1ccc(S(=O)(=O)N2CCC(c3c(C)[nH]c4ccccc34)CC2)cc1,3,-7,0
C[C@@H](NC(=O)c1ccc2c(c1)OCCO2)c1nc2cc(-c3ccccc3F)ncn2n1,2,7,43*
NC(=O)c1nc(C2CCCCC2)nc2c1[nH]c(=O)n2-c1ccc2c(c1)OCO2,3,9,6
CC1=C(C)C(c2c(-c3ccc(C)cc3)[nH]c3ccccc23)N(C(C)(C)C)C1=O (stereo not given),13,32*,4
CN(C=C1NC(=O)c2ccc(Cl)cc2N1)CC(=O)Nc1ccc(Cl)cc1,-5,-67,-24
COc1c2n(c3ccccc13)[C@@]1(O)C(=O)N(C)C(=O)[C@@]1(O)c1c-2n(C)c2ccc(Cl)cc12,9,17,50*
COc1cc(OC)cc(N2C(=O)N(CC(=O)c3ccc(Br)cc3)c3ccccc3S2(=O)=O)c1,14,46*,-5
Fc1ccccc1-c1nnc(SCc2ccccc2)n1Cc1ccccc1,6,1,35*
O=C(Cc1cccs1)Nc1nnc(SCc2ccc([N+](=O)[O-])cc2)s1,2,-2,-15
CC(C)(C)c1cc2n(n1)[C@@H](C(F)F)C[C@@H](C1CCN(C(=O)CN3CCCC3)CC1)N2,2,-12,0
CCOc1ccc(NC(=O)Cn2c(=O)n(CCCCCC(=O)NCc3ccc(F)cc3)c(=O)c3sccc32)cc1,6,29,32*
O=C(CN1C(=O)COc2ccccc21)N1CCC(c2nc3ccccc3o2)CC1,3,5,10
COc1ccc(C(=O)CN2C(=O)N(c3cccc(C)c3)S(=O)(=O)c3ccccc32)cc1,-1,5,-4
COc1ccc(NC(=O)CNC(=O)c2ccc3nc(-n4cccc4)sc3c2)cc1,11,-22,32*
SMILES,UCHL1 inh,USP7 inh,OTUD3 inh
COc1ccc(-c2nn(-c3ccccc3)cc2/C=C/C(=O)Nc2ccc(C(C)=O)cc2)cc1OC,3,3,47*
O=C(Nc1ccc(F)cc1)C1CCc2nc(N3CCOCC3)ncc2C1 (stereo not given),3,1,11
CCOC(=O)C1(Cc2cc(-c3ccccc3C)no2)CCN(Cc2ccc(O)cc2)CC1,8,4,-11
CCc1nc(-c2ccc3c(c2)nnn3CCN2CCCCC2)no1,2,-12,-2
COc1ccc(-c2[nH]ncc2CN2CCN(c3ccccc3OC)CC2)cc1,3,2,0
CNC(=O)N1CCN(c2ncccc2-c2nnc(C3CC3)o2)CC1,-4,0,-5
O=C(Nc1ccccc1)N1CCC2(C1)CN(C(=O)c1cscn1)C2,2,3,18
CC(C)=CCc1cccc2c(C3=C(O)C(=O)C(c4c[nH]c5c(CC=C(C)C)cccc45)=C(O)C3=O)c[nH]c12,0,7,31*
CCc1nnc(-c2ccc3ccn(CC(=O)N4CCN(c5ccccn5)CC4)c3c2)o1,17,-12,83*
O=C1NC(Cc2ccccc2)(c2ccccc2)C(=O)N1CC(O)CN1CCOCC1 (stereo not given),-6,-2,-6
CCCCN1CCC(N2CCN(C(=O)c3cccc(F)c3)CC2=O)CC1,-2,-1,0
Cc1cccc(/C=C/c2cc(C(=O)O)c3ccccc3n2)c1,0,0,-8
CC(OC(=O)c1cccc(N(C)C)c1)C(=O)Nc1ncc(Cl)cc1Cl (stereo not given),75*,2,-2
CC(C)C(=O)N1CCCC2(CCCN2Cc2ccc(Cl)cc2)C1 (stereo not given),-6,-4,-11
CC1NC(=O)C(CC(N)=O)NC(=O)C(C(C)O)NC(=O)C(C(C)C)NC(=O)C(C(C)C)NC(=O)C(NC(=O)CC(O)CCCCCCCCCCCCN=C(N)N)C(C)OC1=O (stereo not given),1,0,83*
CNC(=O)c1cc2nc(N(C)C)n(-c3ccccc3)c2s1,3,0,-1
CSc1ncccc1C(=O)OCc1ccccc1,74*,-7,2
O=C(NCC(c1ccccc1Cl)N1CCOCC1)c1cc(-c2ccccc2)on1 (stereo not given),4,3,-8
COc1ccc(C(=O)NCC(c2ccco2)N2CCCCC2)cc1 (stereo not given),-3,1,1
O=C(CN1C(=O)c2ccccc2Sc2ccc(C(=O)N3CCCC3)cc21)Nc1ccccc1Cl,5,15,-2
CCn1c(CNC(=O)c2cccc(OC)c2)nnc1SCC(=O)N1CCOCC1,0,5,2
CC(C)(C)C(=O)C1C2C(=O)N(c3ccc4c(c3)OCO4)C(=O)C2C2c3ccccc3C=CN12 (stereo not given),11,-27,55*
Cc1ccc(CSc2nnc(C3CCNCC3)o2)cc1,3,-8,12
COc1cc2c(=O)n(CCC(=O)NCc3ccco3)c(=O)n(CC(=O)Nc3c(C)cccc3C)c2cc1OC,8,9,50*
Cc1ncncc1C(=O)N1CCCC(C)(c2ncc(Cc3cccc(F)c3)o2)C1 (stereo not given),4,1,82*
SMILES,UCHL1 inh,USP7 inh,OTUD3 inh
Cc1ccc(S(=O)(=O)c2cnc3ccc(Cl)cc3c2Nc2ccc3c(c2)OCCO3)cc1,0,8,-7
COc1cc(CCC(=O)N(C)C(c2ccccc2)c2ccccc2)cc(OC)c1OC,2,-3,0
CSc1ncccc1C(=O)Nc1ccnn1Cc1ccccc1,0,3,-5
Cc1ccc(C(=O)Nc2c(C(=O)N3CCN(c4ccccc4)CC3)[nH]c3ccccc23)cc1,3,-4,46*
CCc1cnc(N2CCC3(CC2)OC(C(=O)Nc2cccnc2)Cn2ccnc23)nc1 (stereo not given),-10,-9,-18
Cc1ccc(NC(=O)c2nnn(-c3cccc(F)c3)c2C)cc1C,2,5,11
CCCCCCCc1cc(O)cc(OC(=O)c2c(CCCCCCC)cc(O)cc2O[C@H]2O[C@H](C(O)CO)[C@@H](O)[C@@H]2O)c1 (stereo not given in full),15,-4,0
